# “And” between values parts separate entries of the source, which are not always exact repeats. Equal entries are not always repeated. The panel holds about 83,000 compounds, 20% with a hit somewhere; the sample as a whole holds those more often.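 Cells were grown in 96-well plates and exposed to the test compound at a single concentration for 48 hours; results are reported as percent growth, with values below 10 considered active.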 Unmarked numbers belong to inactive results. The source made the active and inactive calls.
# Tested on: HL-60(TB) leukemia
# Assay: NCI-60 one-dose screen, 48 h (100 = growth as untreated, 0 = no growth, -100 = all killed)
# Conditions: 10 µM unless noted
row,SMILES,growth
1,CNC(=O)c1cc(Oc2ccc3nc(NC(C)=O)sc3c2)ccn1,98.9%
2,COC1C(=O)CCC2(CO2)C1(O)C1(C)OC1CCC(C)C (centres undefined),68%
3,C=C1C(=O)O[C@H]2[C@H]1CC/C(COC(=O)/C=C\C(=O)NCc1ccc(Cn3c(=O)sn(-c4ccc(Cl)cc4)c3=O)cc1)=C\CC[C@@]1(C)O[C@@H]21,-52.5% (active)
4,COc1cccc(C2=NN3C(C2)c2cc(Br)cc(OC)c2OC32CCN(Cc3ccccc3)CC2)c1 (centres undefined),103%
5,COc1ccc(Cn2c(NCCN=C(N)N)nc(=O)n(Cc3ccc(F)cc3)c2=O)cc1,94.1% and 96.9%
6,C=CC[N+]1(CCO)CCN=C1CCCCCCCCCCCCC (centres undefined),-31.8% (active)
7,CSc1nc(N)nc2c1ncn2C,75.8%
8,Cc1[nH]c2ccc(F)cc2c1CCNC(=O)C1CCN(C(=O)c2ccccc2)C1 (centres undefined),107% [25 µM]
9,COc1cc(NCCCCC(C)N)c2nccc(C)c2c1 (centres undefined),96.7%
10,CC(C)(C)NC(C1=CC(C)(C)c2ccccc2C1=O)c1ccccc1 (centres undefined),-45.2% (active)
11,CC1(c2ccccc2O)NN=C(/N=C/c2cccc([N+](=O)[O-])c2)N1C(Cc1c[nH]c2ccccc12)C(=O)O (centres undefined),120%
12,O=c1scc(-c2ccc(C(F)(F)F)cc2)s1,92.7%
13,CCCCCCCCCCCCCCCCCC1=NCCN1CCO,36.3%
14,Cc1ncc(CO)c(C(=O)O)c1O,84.2%
15,CC(=O)N1c2ccccc2NC2=C(C(=O)N(Cc3ccccc3)C2(C)C)C1c1ccco1 (centres undefined),9.63% (active)
16,O=C(NCCc1ccccc1)C1CCC(=O)N1Cc1ccc(Br)cc1 (centres undefined),89%
17,COC(=O)Nc1nc2ccc(C(=O)c3ccccc3N(C)C3COC3)cc2[nH]1,15.6%
18,C/C(=N\Nc1cc(C)c2ccccc2n1)c1ccccn1,-47.1% (active)
19,Cc1onc(-c2ccccc2)c1C(=O)N/N=C/c1cc(Cl)cc(Cl)c1O,15.7%
20,COc1ccc(-c2oncc2-c2cc(OC)c3c(c2)OCO3)cc1,-6.72% (active)

row,SMILES,growth
1,NNC(=O)/C(=C\c1ccc([N+](=O)[O-])cc1)CC(=O)c1ccc(Cl)c(Cl)c1,98.9%
2,O=C(c1nn(-c2ccccc2)c2c1CC(NCc1ccc(F)cc1)CC2)N1CCCCC1 (centres undefined),86.6%
3,COc1cc(Nc2nc3ccccc3nc2NS(=O)(=O)c2ccc(NC(=O)c3ccc(C)c(OC)c3)cc2)cc(OC)c1,74.8% and 26.7%
4,CC[C@@H](C)/C=C(C)/C=C/C(O)=C1\C(=O)N[C@@H](Cc2ccc(OC(=O)[C@@](OC)(c3ccccc3)C(F)(F)F)cc2)C1=O,8.34% (active)
5,CCN(CC)CCn1c(=N)n(CC(O)c2ccc(Cl)c(Cl)c2)c2ccccc21 (centres undefined),71%
6,CCOc1ccc2nc(-c3cccc(OCC(=O)NC(C)C)c3)nc(Nc3ccc(-c4cn[nH]c4)cc3)c2c1,2.3% (active)
7,CCN(CC)CC(O)CNc1c2ccc([N+](=O)[O-])cc2nc2cc(OC)c(OC)cc12 (centres undefined),-17.5% (active)
8,NNc1ccc2ccccc2c1,98.4% and 108%
9,O=C(Nc1ccc(Br)cc1)Nc1ccccc1Cl,70.7%
10,O=C(/C=C/c1c(-c2ccccc2)[nH]c2ccccc12)S(=O)(=O)c1ccccc1,-22.1% (active)
11,C#Cc1ccccc1NC(=O)c1sc2nc3c(cc2c1N)CCCCCC3,92.7%
12,O=C1/C(=C/c2ccc(Cl)cc2)COc2ccc(O)c(O)c21,-11.7% (active)
13,CC1(C)c2[nH]c3ccccc3c2C[C@]2(C)[C@H]3CC=C4[C@@H]5C[C@@](C)(C(N)=O)CC[C@]5(C)CC[C@@]4(C)[C@]3(C)CC[C@@H]12,55.8%
14,CCCCCCCCCCCCCCCCNC(=S)N/N=C/c1ccc(O)cc1O,49.9%
15,O=C1Nc2ccc(I)cc2C1=O,111%
16,Nc1ccc(N=Nc2ccc(S(=O)(=O)O)cc2)cc1S(=O)(=O)O,98.5% and 146%
17,Cc1nc(Nc2ncc(C(=O)Nc3c(C)cccc3Cl)s2)cc(N2CCN(CCO)CC2)n1,107% and 35.7%
18,NNC(=O)c1nc(N)n(-c2ccc(S(N)(=O)=O)cc2)n1,99.5%
19,CC(C)(C)c1nn(-c2ccccc2)c2c1C(=O)CSC(c1ccccc1Cl)N2 (centres undefined),-2.32% (active)

# Source: PubChem BioAssay (NCI)
